The values below come from the supplement of paper PMC12669032.

The subject of this assay is Streptococcus salivarius. In words: growth AUC relative to DMSO control (median of replicates) (fraction); higher = more growth (less inhibition), active = hit call of the paper. The conditions noted are these: 20 µM; 24 h. The procedure, abridged: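 Gut bacterial monocultures in mGAM were treated with 20 µM compound (1% DMSO) and grown anaerobically at 37 °C in round-bottom 96-well plates from OD600 0.05. OD600 was read hourly for 24 h, with the minimum OD set to 0. Area under the growth curve was normalised to the plate median of solvent-only wells, or to row and column medians on the industrial chemical plate. Each value is the median of three biological replicates, each grown on a separate day.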
Consider `O=C(O)CNC(=O)c1cnccc1C(F)(F)F`, for which the “growth AUC” value is 1 (inactive). To `CN(C)C(=O)Nc1ccc(Cl)c(Cl)c1` belongs 1.01 (inactive); to `COC(=O)COc1ccc(Cl)cc1C`, 1.01 (inactive); to `COc1c(Cl)ccc(Cl)c1C(=O)O`, 1.03 (inactive). As to `Cc1nn(C)c(F)c1C(=O)Nc1ccccc1C(C)CC(C)C` (centres undefined), the “growth AUC” value was 1.02 (inactive). As to `Cc1nn(C)c(Oc2ccccc2)c1/C=N/OCc1ccc(C(=O)OC(C)(C)C)cc1`, the “growth AUC” value was 0.993 (inactive).

With `CC(C)OC(=O)N[C@H](C(=O)N[C@H](C)c1nc2ccc(F)cc2s1)C(C)C`, the “growth AUC” value was 0.959 (inactive).

`CC(C)c1cccc2c(=O)c3ccccc3sc12`: the “growth AUC” value was 1.05 (inactive). To `Cl.NCCO/C=C/[C@H](N)C(=O)O` belongs 1.05 (inactive). Turning to `CCNc1nc(N)[nH]c(=O)n1`, the “growth AUC” value was 0.978 (inactive). With `COC1CCC2(CC1)NC(=O)C(c1cc(C)ccc1C)=C2OC1OC(CO)C(O)C(O)C1O` (centres undefined) the figure was 1.01 (inactive). In the case of `CCCCCCCCCCCC[N+](C)(C)Cc1ccc(CC)cc1.[Cl-]`, the “growth AUC” value was 1.03 (inactive). With `CCOC(=O)CSc1nc(C(C)(C)C)nn1C(=O)N(C)C` the figure was 0.957 (inactive); with `c1ccc2c(c1)ccc1ccccc12`, 0.997 (inactive). With `CSC(=O)c1cccc2nnsc12` the figure was 0.968 (inactive); with `CC(C)OC(=O)c1cc(C(=O)OC(C)C)cc([N+](=O)[O-])c1`, 0.992 (inactive). To `FC(F)(F)/N=C1\SC(=Nc2ccccc2)N(c2ccccc2)\C1=N\C(F)(F)F` belongs 0.946 (inactive); to `COc1ccc(Oc2ccc(NC(=O)N(C)C)cc2)cc1`, 0.988 (inactive); to `C#CC(C)N(C)C(=O)Nc1ccc(Cl)cc1` (centres undefined), 0.993 (inactive). As to `CCOC(=O)C1=NOC(c2ccccc2)(c2ccccc2)C1`, the “growth AUC” value was 0.959 (inactive). With `Br[C@@H]1CC[C@@H](Br)[C@@H](Br)CC[C@H](Br)[C@H](Br)CC[C@H]1Br` the figure was 0.898 (inactive); with `c1cc2ccc3ccc4ccc5cccc6c(c1)c2c3c4c56`, 1.02 (inactive); with `O=C(O)COc1ccc(Cl)c2cccnc12`, 1.05 (inactive). With `COc1cc(OC)nc(NC(=O)NS(=O)(=O)c2c(-c3nnn(C)n3)cnn2C)n1` the figure was 0.953 (inactive); with `CON(C(=O)c1cc(C)oc1C)C1CCCCC1`, 0.989 (inactive). With `CN(C)C(=O)Nc1ccccc1`, the “growth AUC” value was 0.969 (inactive). Turning to `CCOC(=O)C(C)Oc1ccc(Oc2cnc3cc(Cl)ccc3n2)cc1` (centres undefined), the “growth AUC” value was 1.05 (inactive). To `CC(C)N(C(=O)CS(=O)CC(=O)O)c1ccc(F)cc1` (centres undefined) belongs 0.948 (inactive); to `Nc1ccc(S(=O)(=O)Nc2cnc3ccccc3n2)cc1`, 1.03 (inactive). To `CC(C)(NC(=O)NCc1ccccc1Cl)c1ccccc1` belongs 1 (inactive). As for `O=C(O)Cc1c[nH]c2ccccc12`, the “growth AUC” value was 1.01 (inactive). To `CCCCOCN(C(=O)CS(=O)(=O)[O-])c1c(CC)cccc1CC.[Na+]` belongs 0.97 (inactive); to `O.O.O=[N+]([O-])c1ccc([O-])cc1.[Na+]`, 1.05 (inactive). On to `COc1cc(OC)nc(NC(=O)NS(=O)(=O)c2c(Cl)nc3ccccn23)n1`, for which the “growth AUC” value is 1.05 (inactive). On to `CC(=O)CC(c1ccccc1)c1c(O)c2ccccc2oc1=O` (centres undefined), for which the “growth AUC” value is 1 (inactive). For `CCOC(N)=O`, the “growth AUC” value was 1.01 (inactive). In the case of `Nc1cc(Cl)nc(C(=O)O)c1Cl`, the “growth AUC” value was 1.03 (inactive). To `COC(=O)C(C)Oc1cc(Cl)c(Cl)cc1Cl` (centres undefined) belongs 1.02 (inactive). Turning to `C=CCOC(Cn1ccnc1)c1ccc(Cl)cc1Cl` (centres undefined), the “growth AUC” value is 0.915 (inactive).
